Laboratory results published in PubChem BioAssay (EPA / NIEHS).
Values joined by “and” are separate entries in the source; they are usually repeats but may differ in a detail not shown here. Identical values can stand only once. Where a structure was tested more than once in an assay, its records may differ in their call. Active and inactive are the calls of the source. How the source made its calls: active means hit-call score of the fitted dose curve at least 0.9, where 1 is the maximum; inactive means score below 0.9.

Experiment: ATG_TA_CIS: Attagene CIS-FACTORIAL HepG2 Assay for human TA Basal Promoter (AID 2282964)
Settings: HepG2 Attagene CIS-factorial TA basal promoter reporter; actives raise or lower the signal
Procedure: ATG_CIS is a cell-based, multiplexed-readout assay that uses HepG2, a human liver cell line, with measurements taken at 24 hours after chemical dosing in a 24-well plate.ATG_TA_CIS is one of 52 assay component(s) measured or calculated from the ATG_CIS assay. It is designed to make measurements of mRNA induction, a form of inducible reporter, as detected with fluorescence intensity signals by Reverse transcription polymerase chain reaction (RT-PCR) and Capillary electrophoresis technology.Data from the assay component ATG_TA_CIS was analyzed into 1 assay endpoint. This assay endpoint, ATG_TA_CIS, was analyzed with bidirectional fitting relative to DMSO as the negative control and baseline of activity. Using a type of inducible reporter, measures of mRNA for gain or loss-of-signal activity can be used to understand the background control at the transcription factor-level as they relate to the gene . Furthermore, this assay endpoint can be referred to as a secondary readout, because this assay has produced multiple assay endpoints where this one serves a background control function. To generalize the intended target to other relatable targets, this assay endpoint is annotated to the background measurement intended target family, where the subfamily is internal marker.
Human liver HepG2 cells are transiently transfected with multiple reporter transcription units (MRTUs) in 6-well plates using FuGene 6 reagent (Roche; 3 ml FuGene/1 mg DNA). The MRTU constructs are regulated by a cis-regulating element (promoter). […] A major difference between the CIS and TRANS system is that in CIS activities of endogenous TFs are measured, whereas the TRANS assay evaluates changes in activities of exogenous, chimeric NR-Gal4 proteins. […] At the end of 24 hour incubation, total RNA was isolated using TriZol reagent (Invitrogen). The isolated RNA is then reverse-transcribed using oligo(dT) primer and Mo-MLV reverse transcriptase (Invitrogen) with DNAse I (Ambion) treatment for 30 min. The one-tenth of the produced cDNA was amplified by PCR using Taq DNA polymerase (Invitrogen) and two reporter sequence-specific primers. The PCR products were fluorescently labeled by primer extension with 6-arboxyfluorescein (6-FAM) 5'-labeled reporter sequence-specific primer (2 min at 95 C, 20 s at 68 C and 10 min at 72 C) and these products were digested with 5U of HpaI (New England Biolabs) for 2h at 37 C. The fragments were purified using Qiaquick PCR columns (Qiagen), analyzed on an ABI 3130xL genetic analyzer (Applied Biosystems) with peak positions identified by using a set of X-rhodamine (ROX)-labeled MapMarker1000 molecular weight standards (BioVentures). The raw capillary electrophoresis data was processed using Attagraph software (Attagene).

Q: Which results are given for `CCCCNC(=O)OCC#CI`?
A: outcome: inactive; AC50: 27.7 µM (active)

Q: With `Oc1ccccc1-c1ccccc1` as the compound, how does the outcome read?
A: The outcome was “inactive”.

Q: Which outcome does the source give for `CNC(=S)S` here?
A: The outcome was “inactive”.

Q: Which outcome does the source give for `COC(=O)C=C(C)OP(=O)(OC)OC` here?
A: Its outcome is “inactive”.

Q: For `COc1nc(NC(C)C)nc(NC(C)C)n1`, which outcome is on record?
A: Its outcome is “inactive”.

Q: With `CO/C=C(/C(=O)OC)c1ccccc1Oc1cc(Oc2ccccc2C#N)ncn1` as the compound, how does the outcome read?
A: The outcome was “inactive”.

Q: Which outcome does the source give for `OC(c1ccc(Cl)cc1)(c1cncnc1)c1ccccc1Cl` (stereo not given) here?
A: Its outcome is “inactive”.

Q: Which outcome does the source give for `COP(=S)(OC)Oc1nc(Cl)c(Cl)cc1Cl` here?
A: Its outcome is “inactive”.

Q: With `C#CCOS(=O)OC1CCCCC1Oc1ccc(C(C)(C)C)cc1` (stereo not given) as the compound, how does the outcome read?
A: The outcome was “inactive”.

Q: Which outcome does the source give for `CCOP(=S)(OCC)SCn1c(=O)oc2cc(Cl)ccc21` here?
A: Its outcome is “inactive”.

Q: Which outcome does the source give for `CS/C(C)=N/OC(=O)N(C)SN(C)C(=O)O/N=C(\C)SC` here?
A: The outcome was “inactive”.

Q: With `CCCCNC(=O)n1c(NC(=O)OC)nc2ccccc21` as the compound, how does the outcome read?
A: The outcome was “inactive”.

Q: With `CCOC(=O)C(Cl)Cc1cc(-n2nc(C)n(C(F)F)c2=O)c(F)cc1Cl` (stereo not given) as the compound, how does the outcome read?
A: The outcome was “inactive”.

Q: For `CCCC1COC(Cn2cncn2)(c2ccc(Cl)cc2Cl)O1` (stereo not given), which outcome is on record?
A: The outcome was “inactive”.

Q: And the AC50?
A: The AC50 was 50 µM (active).

Q: With `CCCCC(CC)COC(=O)c1ccccc1C(=O)OCC(CC)CCCC` (stereo not given) as the compound, how does the outcome read?
A: Its outcome is “inactive”.

Q: With `CCOC(=O)CC(SP(=S)(OC)OC)C(=O)OCC` (stereo not given) as the compound, how does the outcome read?
A: Its outcome is “inactive”.

Q: For `CC1=C(C(=O)Nc2ccccc2)SCCO1`, which outcome is on record?
A: The outcome was “inactive”.

Q: With `CON(C)C(=O)Nc1ccc(Cl)c(Cl)c1` as the compound, how does the outcome read?
A: Its outcome is “inactive”.

Q: With `CNC(=O)ON=CC(C)(C)SC` as the compound, how does the outcome read?
A: Its outcome is “inactive”.

Q: Which outcome does the source give for `N#Cc1nn(-c2c(Cl)cc(C(F)(F)F)cc2Cl)c(N)c1S(=O)C(F)(F)F` (stereo not given) here?
A: The outcome was “inactive”.

Q: Which outcome does the source give for `Cc1ccc(-c2c(Cl)nc(C#N)n2S(=O)(=O)N(C)C)cc1` here?
A: Its outcome is “inactive”.

Q: For `CCCCOC(=O)c1ccccc1C(=O)OCCCC`, which AC50 is on record?
A: The AC50 was 39.8 µM (active).

Q: And the outcome?
A: The outcome was “inactive”.

Q: With `COC(=O)c1ccccc1C(=O)OC` as the compound, how does the outcome read?
A: Its outcome is “inactive”.

Q: Which outcome does the source give for `COc1nc(C)nc(NC(=O)NS(=O)(=O)c2ccccc2Cl)n1` here?
A: The outcome was “inactive”.

Q: With `C=CCC1=C(C)C(OC(=O)C2C(C=C(C)C)C2(C)C)CC1=O` (stereo not given) as the compound, how does the outcome read?
A: The outcome was “inactive”.

Q: What about the AC50 of the same compound?
A: The AC50 was 30.9 µM (active) and 52.5 µM (active) and 74.7 µM (active).

Q: For `N#Cc1cc(Br)c(O)c(Br)c1`, which outcome is on record?
A: Its outcome is “inactive”.

Q: For `CCc1nn(C)c(C(=O)NCc2ccc(C(C)(C)C)cc2)c1Cl`, which outcome is on record?
A: Its outcome is “inactive”.

Q: For `C=CCC1=C(C)[C@@H](OC(=O)[C@@H]2[C@@H](C=C(C)C)C2(C)C)CC1=O`, which outcome is on record?
A: The outcome was “inactive”.

Q: With `O=C(O)c1nc(Cl)ccc1Cl` as the compound, how does the outcome read?
A: The outcome was “inactive”.

Q: Which outcome does the source give for `COP(N)(=O)SC` (stereo not given) here?
A: The outcome was “inactive”.

Q: Which outcome does the source give for `CC(C)(C)c1ccc(CSc2cnn(C(C)(C)C)c(=O)c2Cl)cc1` here?
A: The outcome was “inactive”.

Q: With `N#CC(CCc1ccc(Cl)cc1)(Cn1cncn1)c1ccccc1` (stereo not given) as the compound, how does the AC50 read?
A: Its AC50 is 16.9 µM (active).

Q: With `CCON=C(CC)C1=C(O)CC(c2c(C)cc(C)cc2C)CC1=O` (stereo not given) as the compound, how does the outcome read?
A: Its outcome is “inactive”.

Q: For `O=C(Nc1ccccc1)Nc1ccnc(Cl)c1`, which outcome is on record?
A: Its outcome is “inactive”.

Q: With `COc1ccc(C(c2ccc(OC)cc2)C(Cl)(Cl)Cl)cc1` as the compound, how does the outcome read?
A: Its outcome is “inactive”.

Q: Which outcome does the source give for `COC(=O)N(OC)c1ccccc1COc1ccn(-c2ccc(Cl)cc2)n1` here?
A: Its outcome is “inactive”.
